Assay results from PubChem BioAssay (EPA / NIEHS).
Calls of active or inactive are those of the source. How the source made its calls: active means hit-call score of the fitted dose curve at least 0.9, where 1 is the maximum; inactive means score below 0.9.

The compounds below were run on Monocyte Chemoattractant Protein-1 (MCP1), CCL2 (gene 6347) (assay: BSK_3C_MCP1: BioMAP Diversity Plus: 3C Assay for Monocyte Chemoattractant Protein-1 (MCP1) Biomarker Activity (AID 2283017)). Details: primary human endothelial cells (HUVEC); actives raise or lower the signal.
Experimental: BSK_3C is a cell-based, multiplexed-readout assay that uses umbilical vein endothelium, a human vascular primary cell, with measurements taken at 24 hours after chemical dosing in a 96-well plate.BSK_3C_MCP1 is an assay component measured in the BSK_3C assay. It measures MCP-1 antibody related to regulation of gene expression using ELISA technology.Data from the assay component BSK_3C_MCP1 was analyzed into 1 assay endpoint. This assay endpoint, BSK_3C_MCP1, was analyzed with bidirectional fitting relative to DMSO as the negative control and baseline of activity. Using a type of binding reporter, gain or loss-of-signal activity can be used to understand changes in the signaling as they relate to the gene CCL2. Furthermore, this assay endpoint can be referred to as a primary readout, because this assay has produced multiple assay endpoints where this one serves a signaling function. To generalize the intended target to other relatable targets, this assay endpoint is annotated to the cytokine intended target family, where the subfamily is chemotactic factor.
The levels of cell surface (or secreted, indicated by the prefix "s") biomarker endpoints were measured by ELISA. Overt cytotoxicity to cells in confluent adherent cultures (all systems other than the BT system) was assessed by measuring total protein levels using sulforhodamine B (SRB) staining in parallel cultures at the time of biomarker measurements, indicated as SRB endpoints. For proliferation assays for adherent cell types, individual cell types are cultured at sub-confluence and relative cell numbers quantified by SRB staining at time points optimized for each system (48 h: 3C and CASM3C systems; 72 h: BT and HDF3CGF systems; 96 h: SAg system). SRB was performed by staining cells with 0.1% SRB after fixation with 10% TCA and reading wells at 560 nm.Viability and proliferation of PBMC (T cells) was quantified by Alamar Blue reduction for the SAg and BT systems. For PBMC viability (referred to as PBMC Cytotoxicity within the assay endpoint names), cells were plated (75,000/well in a 96-well plate) and then chemical samples added for 1 h before addition of activators, SEB and TSST-1 (20 ng/mL final concentration each). Cells were incubated for 90 h. Then, Alamar Blue (20 uL/well) (Invitrogen, Cat DAL1100) was added for 6 h, and the plates were read with a fluorescence microplate reader at 546/580 nm (excitation/emission). For PBMC proliferation, cells were plated and activated as above but incubated for only 16 h prior to addition of Alamar Blue. Plates were read after 6 h.

Question: How did the outcome turn out when `O=C1CCCCCN1` was run?
Answer: inactive

Question: `CC(C)CCCCCCOC(=O)c1ccc(C(=O)OCCCCCCC(C)C)c(C(=O)OCCCCCCC(C)C)c1` was tested. Which outcome did it give?
Answer: inactive

Question: With `Cn1cnc([N+](=O)[O-])c1Sc1ncnc2nc[nH]c12` as the compound, how does the outcome read?
Answer: inactive

Question: For `CC(C)=CCC/C(C)=C/CO`, which outcome is on record?
Answer: inactive

Question: For `CC(C)=CCCC(C)=CC=O`, which outcome is on record?
Answer: inactive

Question: How did the AC50 turn out when `Fc1ccccc1[C@@H](F)COC1CCC(Nc2ncnc3[nH]ncc23)CC1` (stereo not given in full) was run?
Answer: 30.2 µM (active)

Question: How did the outcome turn out when `CC[C@H]1OC(=O)[C@H](C)[C@@H](O[C@H]2C[C@@](C)(OC)[C@@H](O)[C@H](C)O2)[C@H](C)[C@@H](O[C@@H]2O[C@H](C)C[C@H](N(C)C)[C@H]2O)[C@](C)(O)C[C@@H](C)C(=O)[C@H](C)[C@@H](O)[C@]1(C)O` was run?
Answer: inactive

Question: With `CNS(=O)(=O)c1cc(C(=O)N2CCC(CCN3C4CCC3CC(n3c(C)nc5ccccc53)C4)(c3cccc(F)c3)CC2)c(Cl)cc1F` (stereo not given) as the compound, how does the AC50 read?
Answer: 33.7 µM (active)

Question: `Cc1ccc(S(=O)(=O)O)cc1C` was tested. Which outcome did it give?
Answer: inactive

Question: `CC[C@H](C)C(=O)O[C@H]1C[C@@H](C)C=C2C=C[C@H](C)[C@H](CC[C@@H]3C[C@@H](O)CC(=O)O3)[C@H]21` was tested. Which AC50 did it give?
Answer: 24 µM (active)

Question: `O=C(O)c1cc(N=Nc2ccc(S(=O)(=O)Nc3ccccn3)cc2)ccc1O` was tested. Which outcome did it give?
Answer: inactive

Question: With `CCOC(=O)c1ccc(C2CCC(NC[C@H](O)COc3ccc(O)c(NS(C)(=O)=O)c3)CC2)cc1` (stereo not given in full) as the compound, how does the AC50 read?
Answer: 27.9 µM (active)

Question: Which outcome does the source give for `CC1(C)C(=O)N(Br)C(=O)N1Br` here?
Answer: inactive

Question: How did the outcome turn out when `CCNc1ccccc1` was run?
Answer: inactive

Question: How did the AC50 turn out when `COc1cccc(-c2ccc(/C=C\CN3CCCCCC3)cc2Cl)c1` was run?
Answer: 30.9 µM (active)

Question: Which outcome does the source give for `O=C1CCC(N2C(=O)c3ccccc3C2=O)C(=O)N1` (stereo not given) here?
Answer: inactive

Question: With `Oc1ccc2c(c1)-c1ccccc1C2` as the compound, how does the outcome read?
Answer: inactive

Question: How did the outcome turn out when `CCCCC(CC)COC(=O)CCCCCCCCC(=O)OCC(CC)CCCC` (stereo not given) was run?
Answer: inactive

Question: How did the outcome turn out when `CC(C)CCO` was run?
Answer: inactive

Question: With `CCCN(C1CCN(C(=O)C2CCNCC2)CC1)[C@@H]1CCc2ccc(OC)cc2C1` as the compound, how does the outcome read?
Answer: inactive

Question: How did the outcome turn out when `COc1ccc(/C=C/S(=O)(=O)NC(=O)c2ccc(C)cc2Cl)cc1` was run?
Answer: inactive

Question: With `Cc1c(-c2cccnc2)c2ccccc2n1CCCCC(=O)O` as the compound, how does the outcome read?
Answer: inactive

Question: `C1N2CN3CN1CN(C2)C3` was tested. Which outcome did it give?
Answer: inactive

Question: How did the outcome turn out when `CC[C@H]1CC[C@H](NCc2cc3c(cc2OC)[C@H]2C[C@H]2C(=O)N3C)[C@H](c2ccccc2)N1` was run?
Answer: inactive

Question: With `CCOCCO` as the compound, how does the outcome read?
Answer: inactive

Question: With `CC(C)=CCCC(C)CCO` (stereo not given) as the compound, how does the outcome read?
Answer: inactive

Question: How did the outcome turn out when `C=CCCCCCCCCC(=O)O` was run?
Answer: inactive

Question: How did the outcome turn out when `Nc1cccc(N)c1` was run?
Answer: inactive

Question: How did the AC50 turn out when `CCOC(=O)COc1ccc2c(c1)CC(NCC(O)c1cccc(Cl)c1)CC2` (stereo not given) was run?
Answer: 33.6 µM (active)

Question: `O=C(NS(=O)(=O)/C=C/c1ccccc1)c1ccc(F)cc1Cl` was tested. Which outcome did it give?
Answer: inactive

Question: Which outcome does the source give for `O=C(O)c1cccc(N(Cc2cccnc2)c2ccc(OC(F)F)c(OC(F)F)c2)c1` here?
Answer: inactive

Question: Which outcome does the source give for `CCN(C(=O)c1cc(C)cc(OC[C@H](C)Nc2ccncc2)c1)C(C)C` here?
Answer: inactive

Question: How did the outcome turn out when `COCCOCCOCCOC` was run?
Answer: inactive

Question: For `Cc1ccc(O)cc1`, which outcome is on record?
Answer: inactive

Question: For `CC/C(=C\C(=N/O)C(N)=O)C(C)[N+](=O)[O-]` (stereo not given), which outcome is on record?
Answer: inactive

Question: For `C=CC(=C)CCC=C(C)C`, which outcome is on record?
Answer: inactive

Question: With `O=c1[nH]c2ccc(S(=O)CCN3CCC(Cc4ccc(F)cc4)CC3)cc2o1` (stereo not given) as the compound, how does the outcome read?
Answer: inactive

Question: How did the outcome turn out when `C[C@](N)(Cc1ccc(O)c(O)c1)C(=O)O` was run?
Answer: inactive

Question: How did the outcome turn out when `CCn1nc(Cc2ccccc2)cc1C1CCN(C[C@H]2C[C@H](N(C)[C@@H](C(=O)O)C(C)C)C[C@@H]2c2cccc(F)c2)CC1` was run?
Answer: inactive

Question: Which outcome does the source give for `NC(=O)NO` here?
Answer: inactive
